# Compounds with a hit are over-represented: about 4.5% of the library has one in this group of screens.
# HDAC3 inh – HDAC3 deacetylase inhibitors, primary screen, biochemical, fluorescence, cell-free homogeneous; recombinant HDAC3, fluorogenic peptide/trypsin coupled; actives 0.15% (n = 320,000); inhibition, % at 8.3 µM; in the data active = inhibition above about 26%, passing the limit was not always enough; inconclusive = no clear call, values can overlap the other calls
# Target sequence (O15379 whole entry, looked up): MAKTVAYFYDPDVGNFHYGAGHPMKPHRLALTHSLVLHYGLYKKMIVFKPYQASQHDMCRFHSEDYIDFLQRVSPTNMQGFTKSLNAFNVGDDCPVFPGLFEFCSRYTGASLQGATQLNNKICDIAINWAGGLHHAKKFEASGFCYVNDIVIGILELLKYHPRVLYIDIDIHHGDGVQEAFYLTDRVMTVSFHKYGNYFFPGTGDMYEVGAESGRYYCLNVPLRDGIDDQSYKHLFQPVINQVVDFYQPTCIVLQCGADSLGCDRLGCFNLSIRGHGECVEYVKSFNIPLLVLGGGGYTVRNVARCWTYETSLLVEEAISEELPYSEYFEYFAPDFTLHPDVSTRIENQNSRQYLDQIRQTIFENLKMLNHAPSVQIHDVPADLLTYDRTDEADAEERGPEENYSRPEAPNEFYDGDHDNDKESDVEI
# GRK2 aptamer HTS – compounds blocking aptamer binding on GRK2 – biochemical, human GRK2, bead flow cytometry, HTS, primary screen; Beta-adrenergic receptor kinase 1 (Homo sapiens), P25098; FAM-aptamer displacement from GRK2; inhibition of aptamer binding, % at 10 µM; actives 0.59% (n = 330,000);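 active = inhibition of aptamer binding above 40%, roughly 3 SD of noise, on plates passing a quality check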;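 note: median bead fluorescence of bound FAM aptamer so fluorescent compounds give negative values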
# ALR inh – inhibitors of human ALR sulfhydryl oxidase, primary screen, biochemical, H2O2 detection, HRP-luminol luminescence, single point | FAD-linked sulfhydryl oxidase ALR (Homo sapiens), P55789 | purified ALR, DTT oxidation | inhibition, % (no concentration beside the values) | actives 3.8% (n = 290,000) | AID 485317, 2010;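 active = mean replicate inhibition above about 79%, with every replicate also reaching it, limit read from the data; inconclusive = only one of the two criteria met; inactive = mean below limit and not every replicate reaching it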
# Rce1 inh – yeast Rce1p protease inhibitors, primary screen, biochemical, fluorescence, cell-free homogeneous; CAAX prenyl protease 2 (Saccharomyces cerevisiae (strain ATCC 204508 / S288c)), Q03530; yeast membranes, quenched prenylated peptide cleavage fluorescence; calls only; actives 0.27% (n = 290,000); AID 2563, 2010;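 active = fall in fluorescence gain of 50% or more versus controls, with final raw signal at or below 3038400; inconclusive = same 50% fall but final raw signal above 3038400; inactive = fall in fluorescence gain under 50%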;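 note: plate controls were neutral control wells for no effect and wells lacking membranes for full effect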
# Rtt109 Vps75 – inhibitors of C. albicans Rtt109/Vps75 HAT, primary screen, biochemical, ThioGlo CoA-SH fluorescence, plate reader | Histone acetyltransferase RTT109 (Candida albicans (strain SC5314 / ATCC MYA-2876)), … | purified Rtt109/Vps75, 4 h | inhibition, % at 34.9 µM | actives 0.16% (n = 330,000);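 active = inhibition of at least 50% in every replicate; inconclusive = best replicate reaches 50% inhibition but some replicates fall short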
# Efflux pump inh – inhibitors of Candida efflux pumps in yeast, primary screen, S. cerevisiae, Nile Red, multiplex. inhibition, % at 10 µM. S. cerevisiae Candida pump triplex. actives 0.44% (n = 330,000). AID 485275, 2010;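 active = plate passing quality check with inhibition over a set limit, or well fluorescence over plate mean plus 4 SD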;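 note: Nile Red retained in pooled yeast measured as flow cytometry median fluorescence; 0% = buffer negative control and 100% = Enniatin B positive control; higher means more Nile Red kept so more efflux inhibition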
# The depositor's hits bear a star; i = inactive; ? = inconclusive; . = not tested or not shown.
SMILES,HDAC3 inh,GRK2 aptamer HTS,ALR inh,Rce1 inh,Rtt109 Vps75,Efflux pump inh
Cc1cc(C)cc(OC(C)C(=O)Nc2ccccc2C(=O)NCc2cccnc2)c1 (stereo not drawn),2.0,0.0,2.9,.,3.5,0.1
COc1ccc(/C=N/NC(=O)OC(C)(C)C)cc1OC,4.7,0.0,95.1*,i,-4.6,-0.2
CCOC(=O)C1CCN(C(=O)CSc2c3c(nc4ccccc24)CCC3)CC1,2.0,0.0,-6.1,i,2.2,0.1
CN(CC(=O)Nc1ccccc1Cl)C(=O)CCc1nc2ccccc2c(=O)[nH]1,.,1.0,1.8,i,-3.2,0.0
O=[N+]([O-])c1ccc(-c2c[nH]c(=S)[nH]2)cc1,5.6,1.0,98.1*,.,-4.2,-0.1
Oc1ccccc1CC=NC1CCCCC1,.,.,.,.,11.1,.
Nc1nc(CN2CCN(C(=O)c3ccco3)CC2)nc(Nc2cccc(Cl)c2)n1,7.5,0.0,94.9*,i,-10.1,-0.1
O=C(c1nc2ccccn2c1CN1CCCC(OCc2ccccc2)C1)N1CCCC1 (stereo not drawn),-9.8,1.0,10.0,i,-4.9,0.1
CC(NC(=O)C1CC1)C(c1cccs1)N1CCN(c2ccccc2)CC1 (stereo not drawn),-2.4,0.0,98.6*,i,-12.9,0.0
COC(=O)c1ccc(NC(=O)Cn2nc(C(=O)Nc3ccc(C)cc3)ccc2=O)cc1,1.6,4.0,-3.0,i,-6.2,0.1
COc1ccc(CNc2nc3ccccc3n2CCN2CCOCC2)cc1,3.2,0.0,93.8*,i,-15.9,0.0
O=C(NCSc1ccncn1)c1ccccc1,-0.3,0.0,98.7*,i,-4.1,0.2
CCCc1cc(=O)[nH]c(SCC(=O)NCCC2=CCCCC2)n1,-0.4,0.0,-14.6,.,3.2,0.0
COc1ccc(S(=O)(=O)N2CCCCC2)cc1NC(=O)c1cccc(S(=O)(=O)N2CC(C)OC(C)C2)c1 (stereo not drawn),.,.,.,.,1.6,.
COc1ccc(C2C3=C(CC(C)(C)CC3=O)Nc3cc4c(cc32)OCO4)cc1 (stereo not drawn),-2.0,3.0,?,i,-20.3,0.0
CCCCOC(=O)Nc1ccc(N(C)C)cc1,5.4,0.0,99.4*,i,-3.8,-0.1
Cc1cc(C)nc(N/N=C/C2=C(N3CCOCC3)C(=C\c3ccc(Cl)cc3)/CC2)n1,6.5,7.0,97.7*,i,-8.0,-0.1
CN(C=O)c1ccc(CSc2ccccc2)cc1,.,.,.,.,10.2,.
C(=N\Nc1nc(Nc2ccccc2)nc(N2CCOCC2)n1)/c1c[nH]c2ccccc12,23.9,3.0,8.1,i,.,0.1
O=C(CC1SC(N2CCCCC2)=NC1=O)Nc1cccc(C(=O)Nc2ncccc2O)c1 (stereo not drawn),64.8*,0.0,48.8,i,-3.6,-0.1
Cn1c(SCC(=O)c2ccc(-c3ccccc3)cc2)nnc1-c1ccco1,8.1,1.0,87.6*,i,.,0.0
C[C@H](NC(=O)C1CC(=O)N(c2ccc3c(c2)OCCO3)C1)C(=O)N1CCCCC1 (stereo partly drawn),-0.7,6.0,-3.9,i,-2.5,0.1
O=C(Nc1ccccc1O)c1ccc2c(c1)C(=O)N(Cc1ccco1)C2=O,40.8*,3.0,-6.9,i,-7.6,-0.1
CN1C[C@H]2CON(C)[C@H]2C[C@H]1c1cccc(-c2ccccc2)c1,.,.,.,.,4.6,.
CCOc1ccc(CCNC(=O)CS(=O)(=O)Cc2nc(-c3ccccc3F)oc2C)cc1,-4.4,0.0,-3.1,i,-5.5,0.1
O=C(N1CCOCC1)N1c2ccccc2Sc2ccccc21,-0.6,0.0,98.8*,i,7.7,-0.1
Cc1ccc(NC(=O)CSc2ncc(S(=O)(=O)c3ccccc3)c(=O)[nH]2)cc1C,1.9,1.0,99.8*,i,-1.2,-0.1
Cc1nc2ncnn2c(N2CCCC(C(=O)Nc3ccc4c(c3)CCC4)C2)c1C (stereo not drawn),3.0,4.0,91.6*,i,5.1,-0.1

# Bioassay records: PubChem, several laboratories
